Calb FLC – affects C. albicans growth with fluconazole; hit rate 0.57% among 300,000; C. albicans CaCi-2 (fluconazole-resistant clinical isolate) + fluconazole, Alamar Blue growth, 48 h; growth inhibition, % (no concentration beside the values);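 active = growth inhibition above about 58% in most replicates, limit read from the data, passing the limit was not always enough; inconclusive = exactly half the replicates above a set limit; inactive = most replicates below a set limit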;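 also: all wells also contain fluconazole at 8 µg/ml as a sub-toxic cotreatment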
Cl transport mod – modulates chloride dependent transport by human KCC2; AID 1456; hit rate 2.2% among 190,000; B-score of Tl+ flux slope (higher = more flux/activation; lower = inhibition) at 10 µM; KCC2 cells, thallium flux FluoZin-2 fluorescence;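 active = thallium flux slope and its plate-corrected score both differing from the plate sample mean at a set confidence after two filtering rounds, in either direction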;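 also: slope of fluorescence scaled to starting intensity during 10 to 20 s after thallium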
Target sequence (Q9H2X9 whole entry, looked up): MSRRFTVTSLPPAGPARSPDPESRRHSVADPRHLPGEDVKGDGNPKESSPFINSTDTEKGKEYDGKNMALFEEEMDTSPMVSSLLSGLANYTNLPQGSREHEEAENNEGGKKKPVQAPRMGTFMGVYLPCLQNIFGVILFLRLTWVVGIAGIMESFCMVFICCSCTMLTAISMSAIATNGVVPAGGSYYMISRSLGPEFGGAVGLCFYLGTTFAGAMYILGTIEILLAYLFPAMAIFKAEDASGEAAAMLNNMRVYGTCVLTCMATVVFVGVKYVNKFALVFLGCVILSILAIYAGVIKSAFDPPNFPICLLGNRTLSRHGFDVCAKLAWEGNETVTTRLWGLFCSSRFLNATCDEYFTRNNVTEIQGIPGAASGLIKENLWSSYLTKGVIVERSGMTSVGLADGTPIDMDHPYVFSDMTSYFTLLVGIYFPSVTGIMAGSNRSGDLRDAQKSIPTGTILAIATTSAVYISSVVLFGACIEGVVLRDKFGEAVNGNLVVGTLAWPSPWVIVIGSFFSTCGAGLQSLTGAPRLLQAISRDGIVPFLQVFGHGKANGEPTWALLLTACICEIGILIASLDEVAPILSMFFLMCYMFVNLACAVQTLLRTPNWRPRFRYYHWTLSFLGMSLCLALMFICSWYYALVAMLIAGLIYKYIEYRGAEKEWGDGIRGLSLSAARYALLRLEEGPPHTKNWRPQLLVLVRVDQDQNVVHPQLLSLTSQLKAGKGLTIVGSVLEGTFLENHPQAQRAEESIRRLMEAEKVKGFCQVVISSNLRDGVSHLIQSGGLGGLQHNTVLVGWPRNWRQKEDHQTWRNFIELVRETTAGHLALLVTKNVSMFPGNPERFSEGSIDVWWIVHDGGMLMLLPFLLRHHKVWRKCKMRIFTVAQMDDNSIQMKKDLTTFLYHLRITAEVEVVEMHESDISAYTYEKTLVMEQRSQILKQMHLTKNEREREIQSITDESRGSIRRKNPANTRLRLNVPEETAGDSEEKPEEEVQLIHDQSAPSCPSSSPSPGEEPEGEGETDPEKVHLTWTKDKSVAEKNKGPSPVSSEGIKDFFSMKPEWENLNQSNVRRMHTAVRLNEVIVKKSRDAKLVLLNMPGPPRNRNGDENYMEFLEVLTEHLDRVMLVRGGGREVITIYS
Cardio protect – protects H9c2 cardiomyocytes from peroxide injury; protection from H2O2 cell death, % at 20 µM; AID 588492; hit rate 0.63% among 360,000; H2O2 injury protection, ATPLite, 2 h;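 active = compounds giving at least 50% protection of heart cells from peroxide-induced death in the single-dose screen, raw or plate-pattern-corrected value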
Efflux pump inh – antifungal efflux pump inhibition, Nile Red retention | S. cerevisiae Candida pump triplex | inhibition, % at 10 µM | hit rate 0.44% among 330,000 | AID 485275;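 active = plate passing quality check with inhibition over a set limit, or well fluorescence over plate mean plus 4 SD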;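 also: Nile Red retained in pooled yeast measured as flow cytometry median fluorescence; higher means more Nile Red kept so more efflux inhibition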
PHOSPHO1 block – PHOSPHO1 (human) inhibition; Q8TCT1; recombinant PHOSPHO1, absorbance phosphatase assay; inhibition, % at 13.3 µM; hit rate 1.1% among 290,000; AID 1565; in the data active = inhibition above about 60%
KCC2 secondary – confirmation of human KCC2 transport modulators; HEK293-KCC2, thallium flux, FluoZin2 fluorescence; hits give high values; shares compounds with Cl transport mod; normalised thallium flux (F/F0 slope) at 10 µM; AID 1713; hit rate 15% among 3,700;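 active = thallium flux slope above the same plate's solvent-only control mean plus 3 SD; inconclusive = the two replicate wells disagree; inactive = no significant difference from solvent-only control wells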
KCC2 bumet counter – thallium flux persisting under bumetanide in KCC2 cells, counter-screen secondary assay. shares compounds with Cl transport mod. HEK293-KCC2 + bumetanide/ouabain, thallium flux FluoZin2; hits give high values. normalized thallium flux at 10 µM. hit rate 49% among 3,700. AID 1714;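 active = thallium entry rate above the same plate's blocked-transporter control wells by more than 3 SD; inconclusive = the two repeat wells disagree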;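 also: raw slope of fluorescence over initial fluorescence between 10 and 20 s after thallium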
KCC2 secondary2 – confirmation of human KCC2 transport modulators; shares compounds with Cl transport mod; HEK293-KCC2, thallium flux FluoZin2 fluorescence; actives lie on both sides; F/F0 rise rate, 10–20 s post-thallium; normalized thallium flux at 10 µM; hit rate 23% among 3,700;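 active = thallium flux slope more than 3 SD above or below the plate's solvent-only control mean, mostly below; inconclusive = the two repeat wells disagreed; inactive = no significant shift from solvent-only controls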
HEK293 Tl flux – acts in parental HEK cells, KCC2 counter-screen. AID 1716. thallium flux rate (normalised fluorescence) at 10 µM. shares compounds with Cl transport mod. HEK293 parental cells, thallium flux FluoZin2, ouabain; baseline-ratio fluorescence slope, 10–20 s after thallium. hit rate 46% among 3,700;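 active = thallium flux rate significantly above the same plate's solvent-only control wells, beyond their mean plus 3 SD; inconclusive = the two replicate wells gave conflicting results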
KCC2 retest ouab – modulates human KCC2 on retest with ouabain; shares compounds with Cl transport mod; HEK293-KCC2, thallium flux FluoZin2 fluorescence; bidirectional: low = inhibitor, high = activator; raw Tl+ flux slope (below DMSO = inhibition, above = activation) at 10 µM; hit rate 48% among 3,700;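 active = thallium flux slope beyond 3 SD from same-plate DMSO control mean in most replicates, usually higher, sometimes lower; inconclusive = repeat tests gave conflicting results; inactive = no significant difference from controls in most replicates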;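 also: slope of initial-normalized fluorescence between seconds 10 and 20 after thallium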
HEK293 Tl flux2 – counter-screen for KCC2 modulators: effect in parental HEK293 cells; shares compounds with Cl transport mod; thallium flux slope at 10 µM; thallium flux FluoZin-2 fluorescence slope; hit rate 33% among 3,700;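 active = thallium flux slope above the same plate's solvent-control mean plus 3 SD in both duplicate wells; inconclusive = duplicate wells that disagreed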;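 also: run without ouabain in cells lacking the KCC2 cotransporter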
Each line names hits and unclear results; the compound was inactive in the other large screens (follow-up assays come after a bar, where shown). Most compounds without a hit are left out; they make up all but 3.3% or so of the library.

CC(C)c1ccc2c(c1)CCC1C(C)(CN)CCCC21C (centres undefined)	Calb FLC 86.8
Cc1ccc(S(=O)(=O)NCc2cc(=O)n(C)c(=O)n2C)cc1C	none (no result: Cl transport mod)
O=C(Nc1ccc(Cl)c(Cl)c1)N(CCCN1CCOCC1)Cc1cccs1	Cl transport mod -3.01 | KCC2 secondary inactive | KCC2 bumet counter inactive | KCC2 secondary2 inactive | HEK293 Tl flux inactive | KCC2 retest ouab inactive | HEK293 Tl flux2 inactive
COc1ccc(CN2CCNC(=O)C2CC(=O)NCCCC2CCCC2)c(C)c1C (centres undefined)	none (no result: Cl transport mod)
O=C(OCn1ncc(Cl)c(Cl)c1=O)c1ccc(F)cc1	Calb FLC 107, Cl transport mod -4.1 (no result: Cardio protect) | KCC2 secondary inactive | KCC2 bumet counter inconclusive | KCC2 secondary2 0.026 | HEK293 Tl flux inactive | KCC2 retest ouab inconclusive | HEK293 Tl flux2 inactive
O=C(COC(=O)C1C2CC3OC(=O)C1C3C2)Nc1ccc(Cl)cc1 (centres undefined)	none (no result: Cl transport mod)
COc1ccc(CN2CCNC(=O)C2CC(=O)NCCc2nc(C)c(C)s2)cc1C (centres undefined)	none (no result: Cl transport mod)
CCC1Nc2ncnc(N3CCN(c4ccccn4)CC3)c2N(Cc2ccc(Cl)cc2)C1=O (centres undefined)	none (no result: Cl transport mod, PHOSPHO1 block)
Fc1cccc(F)c1/C=N/NC(=S)Nc1cccnc1	Calb FLC inconclusive, Cl transport mod 5.2 | KCC2 secondary inactive | KCC2 bumet counter 0.012 | KCC2 secondary2 inactive | HEK293 Tl flux 0.012 | KCC2 retest ouab inconclusive | HEK293 Tl flux2 inactive
Cc1cccc(C)c1NC(=S)N=Nc1c(O)n(C)c2ccc(S(=O)(=O)N3CCOCC3)cc12	Cl transport mod 4.4 | KCC2 secondary inactive | KCC2 bumet counter 0.027 | KCC2 secondary2 inactive | HEK293 Tl flux 0.012 | KCC2 retest ouab inactive | HEK293 Tl flux2 0.012
CC(=O)c1ccc(NC(=S)N2c3ccccc3CC2C)cc1 (centres undefined)	none
O=C(N/N=C/c1ccccn1)c1cc(-c2ccccc2)nc2ccccc12	Cl transport mod 11.7 | KCC2 secondary inactive | KCC2 bumet counter 0.0232 | KCC2 secondary2 inactive | HEK293 Tl flux 0.0102 | KCC2 retest ouab inconclusive | HEK293 Tl flux2 inactive
CN(C)c1ccc(/C=N/NC(=O)c2ccc(-n3cnnn3)cc2)cc1	none (no result: Calb FLC, Cl transport mod, PHOSPHO1 block)
COc1ccccc1-c1nc(C#N)c(N2CCC(Cc3ccccc3)CC2)o1	none (no result: Cl transport mod) | KCC2 secondary inactive | KCC2 bumet counter inactive | KCC2 secondary2 inconclusive | HEK293 Tl flux inactive | KCC2 retest ouab 0.019 | HEK293 Tl flux2 inactive
CCCCNC(=O)C1(C)CCN1C(=O)c1ccc2ccccc2n1 (centres undefined)	none (no result: Calb FLC, Cl transport mod, Efflux pump inh, PHOSPHO1 block)
S=C(Nc1ccccn1)NC1CCCCC1	Cl transport mod 3.49 | KCC2 secondary inactive | KCC2 bumet counter 0.00631 | KCC2 secondary2 inactive | HEK293 Tl flux inactive | KCC2 retest ouab inactive | HEK293 Tl flux2 inactive
CC(C)CC1Nc2ncnc(N3CCN(c4ccccn4)CC3)c2N(Cc2ccccc2)C1=O (centres undefined)	none (no result: Calb FLC, Cl transport mod, PHOSPHO1 block)
COc1ccc(CNc2oc(COc3ccccc3)nc2C#N)cc1	none (no result: Cl transport mod) | KCC2 secondary inactive | KCC2 bumet counter inconclusive | KCC2 secondary2 inactive | HEK293 Tl flux inactive | KCC2 retest ouab inconclusive | HEK293 Tl flux2 inactive
COc1ccc2nc(NC(=O)CSc3nnc(-c4ccoc4C)n3C)sc2c1	Cl transport mod -3.8 | KCC2 secondary inactive | KCC2 bumet counter inconclusive | KCC2 secondary2 inactive | HEK293 Tl flux inactive | KCC2 retest ouab 0.015 | HEK293 Tl flux2 inactive
CC(=O)N1c2ccc(S(=O)(=O)N(C)CC(=O)Nc3ccccc3C)cc2CC1C (centres undefined)	none (no result: Cl transport mod)
Cc1cccc(NC(=S)NNC(=S)NC2CCCCC2)c1C	Cl transport mod 3.99 | KCC2 secondary inactive | KCC2 bumet counter 0.0123 | KCC2 secondary2 inactive | HEK293 Tl flux 0.0094 | KCC2 retest ouab inconclusive | HEK293 Tl flux2 inactive
Cc1ccc(C)c(NC(=S)N/N=C2\CCc3ccccc32)c1	Cl transport mod 24 | KCC2 secondary 0.014 | KCC2 bumet counter 0.075 | KCC2 secondary2 inactive | HEK293 Tl flux 0.071 | KCC2 retest ouab 0.043 | HEK293 Tl flux2 0.018
Cc1ccc(Cn2cc(/C=C/C(=O)O)c(-c3ccccc3)n2)cc1	none
O=C(/C=C/c1cccc([N+](=O)[O-])c1)OCC1CCCO1 (centres undefined)	none (no result: Cl transport mod)
CCC1CCCCN1S(=O)(=O)c1ccc(C(=O)Nc2nnc(-c3cccs3)o2)cc1 (centres undefined)	Cl transport mod 15, Cardio protect 75.1 (no result: Calb FLC) | KCC2 secondary 0.0138 | KCC2 bumet counter 0.0544 | KCC2 secondary2 inactive | HEK293 Tl flux 0.0243 | KCC2 retest ouab 0.0452 | HEK293 Tl flux2 0.0122
S=C1CSc2ccccc2N1	Cl transport mod 8.6 | KCC2 secondary inactive | KCC2 bumet counter 0.016 | KCC2 secondary2 inactive | HEK293 Tl flux 0.014 | KCC2 retest ouab inconclusive | HEK293 Tl flux2 0.014
O=C(N/N=C\c1ccc(Cl)s1)C1COc2ccccc2O1 (centres undefined)	Cl transport mod 12 | KCC2 secondary inactive | KCC2 bumet counter 0.011 | KCC2 secondary2 inactive | HEK293 Tl flux inconclusive | KCC2 retest ouab inconclusive | HEK293 Tl flux2 inactive
Cc1cc2c(cc1S(=O)(=O)N(C)Cc1ccccc1)n(C)c(=O)c(=O)n2C	none (no result: Cl transport mod)
COc1ccc(/C=N/n2c(-c3ccccc3)n[nH]c2=S)cc1	none (no result: Cl transport mod)
CCCc1cc(=O)oc2c(CNc3ccc(OCC)cc3)c(O)ccc12	Cardio protect 59 (no result: Cl transport mod)
O=C(CN(CCc1ccccc1)C(=O)Cn1nnc(-c2cccs2)n1)NCc1ccco1	Cl transport mod -4.1 | KCC2 secondary inactive | KCC2 bumet counter inactive | KCC2 secondary2 0.024 | HEK293 Tl flux inactive | KCC2 retest ouab inconclusive | HEK293 Tl flux2 inactive
CCOc1nc(-c2ccncc2)nc2ccccc12	none | KCC2 secondary inactive | KCC2 bumet counter inactive | KCC2 secondary2 inconclusive | HEK293 Tl flux inactive | KCC2 retest ouab inactive | HEK293 Tl flux2 inactive
O=C(NCc1ccco1)c1ccc(Br)c(S(=O)(=O)N2CCCCC2)c1	none (no result: Cl transport mod) | KCC2 secondary inactive | KCC2 bumet counter inactive | KCC2 secondary2 inconclusive | HEK293 Tl flux inactive | KCC2 retest ouab inactive | HEK293 Tl flux2 inactive
Cc1ccc(C)c(Cn2nnc3c(=O)[nH]c(C4CCCN(C(=O)C5CCCCC5)C4)nc32)c1 (centres undefined)	none (no result: Cl transport mod)
S=c1nc[nH]c2c1cnn2-c1ccccc1	Cl transport mod 149 | KCC2 secondary 0.052 | KCC2 bumet counter 0.16 | KCC2 secondary2 0.067 | HEK293 Tl flux 0.093 | KCC2 retest ouab 0.11 | HEK293 Tl flux2 0.051
CC(C)N(C(=O)CSc1nn2c(=O)c(C(C)(C)C)nnc2s1)c1ccccc1	none
COc1cccc(C(=O)N2CCC2(C)C(=O)NC(C)C)c1 (centres undefined)	none (no result: Calb FLC, Cl transport mod, Efflux pump inh, PHOSPHO1 block)
CCOc1ccccc1C=NNC(=O)C(=O)NN=Cc1ccccc1OCC	none (no result: Calb FLC, Cl transport mod, Efflux pump inh, PHOSPHO1 block)
CC(Oc1ccc(Cl)cc1Cl)C(=O)NNC(=O)C(=O)N1CCCC1 (centres undefined)	none (no result: Cl transport mod)

Screening results (PubChem)
